SMILES strings stand for the structures.

The experiment relates to HepG2. As to the kind of experiment: GSK_TCMDC: Percent inhibition of human HepG2 cell line. Test compounds present at 10uM. Type of experiment: functional.
What is called Inhibition is the relative decrease from the control value, in per cent. Read a low Inhibition as a response near the control. With `Br.Oc1ccc(CNCCCCCCNCCc2ccc(Cl)cc2)cc1O`, the Inhibition stood at 2%.

For `CCOC(=O)c1nc(-c2ccccc2)[nH]c1-n1nc(C)cc1C`, the Inhibition worked out at 7%. The result for `O=C(NCCc1ccccc1)N(Cc1cccc(-c2ccc(CNCc3ccc4c(c3)OCO4)cc2)c1)C1CCN(Cc2ccccc2)CC1.O=C(O)C(F)(F)F` reads 11%; that for `COc1cc(C)c(NC(=O)c2cccc3c(=O)c(C)c(-c4ccccc4)oc23)cc1OC`, 96%; that for `CCOC(=O)CN1Cc2cc(NCc3ccc4ccc5nc(C)[nH]c(=O)c5c4c3)ccc2C1=O`, 40%. The result for `Cc1noc(-c2cccs2)c1C(=O)NC(C)c1cccc2ccccc12` (configuration not stated) reads 0%. The result for `O=C(NCc1ccccc1)Nc1cccc(-c2cccc(-c3nc4cc(C(F)(F)F)ccc4[nH]3)c2)c1` reads 56%; that for `O=c1c2ccccc2[nH]c2nc3ccccc3c(Nc3ccccc3)c12`, 8%; that for `Oc1c(C(Nc2ccccn2)c2ccco2)cc(Cl)c2cccnc12` (configuration not stated), 41%.

`C#CCN(Cc1ccc2[nH]c(N)nc(=O)c2c1)c1ccc(C(=O)N[C@@H](CCC(=O)O)C(=O)O)cc1` yielded an Inhibition of 45%. Regarding `CCS[C@@H]1O[C@H](COC(=O)c2ccccc2)[C@H](OC(=O)c2ccccc2)[C@H](OC(=O)c2ccccc2)[C@H]1OC(=O)c1ccccc1`, the Inhibition was 4%. The compound `CCCCCCN1CCC(NCc2cccc(C#N)c2)CC1.O=C(O)C(F)(F)F` registered an Inhibition of 5%. The result for `CCNc1cc(C)nc(Nc2ccc(C)cc2)n1` reads 12%; that for `CC(C)(C)OC(=O)C1CCCN(Cc2ccc(-c3cccc(-c4nc5ccccc5[nH]4)c3)cc2)C1.O=C(O)C(F)(F)F` (configuration not stated), 37%; that for `CCOc1ccccc1CON1C(N)=NC(N)=NC1(C)C`, 66%.

`CN(C)CCOc1ccc(-n2c(-c3nonc3N)nc3cncc(-c4ccc(F)cc4)c32)cc1` showed an Inhibition of 10%.

The compound `N#Cc1ccc(C(=O)NC2CCN(CCCCCNC(=O)/C=C/c3ccc(Cl)c(Cl)c3)CC2)cc1` yielded an Inhibition of 13%.

`Cc1cnccc1/C=C/c1cccc(OCCN2CCc3ccc(S(C)(=O)=O)cc3CC2)c1` came in with an Inhibition of 9%.

In the case of `COc1cccc(-c2cc(C(=O)NC3CCC(N4CCC(c5ccccc5C)CC4)CC3)[nH]n2)c1` (configuration not stated), the Inhibition was determined as 60%. The result for `COc1ccc(NC(=O)/C=C/c2ccccc2Cl)cc1OCCN1CCC(NCc2cccnc2)CC1` reads 12%; that for `COc1ccc2[nH]c(C)cc(=NN=Cc3ccccc3)c2c1`, 4%. The result for `CCCCN(CCCC)/C(=N/C(=N)Nc1ccc(Cl)cc1)NCCCCCCN/C(=N\C(=N)Nc1ccc(Cl)cc1)N(CCCC)CCCC` reads 0%; that for `N#Cc1ccc(N(CCOc2ccc(Cl)c(F)c2)Cc2ccccc2C(F)(F)F)cc1C(F)(F)F`, 17%; that for `CC(CN(C)C)C(=O)Nc1ccc(-c2ccc(-c3nc4ccccc4[nH]3)s2)cc1` (configuration not stated), 14%. As for `Cc1nn(-c2cccc(Cl)c2)c2c1C(C(=O)c1ccc3c(c1)OCO3)CC(=O)N2` (configuration not stated), the Inhibition is 5%. On to `O=C(Cn1c(CCc2cccc(F)c2F)nc(=O)c2ccccc21)N(Cc1ccc(-c2ccc(C(F)(F)F)cc2)cc1)C1CCN(C2CCSCC2)CC1.O=C(O)C(O)C(O)C(=O)O`, for which the Inhibition was 97%. The result for `COc1cc(Nc2nccc(N3CCC(NC(=O)Nc4cccc(C(C)=O)c4)C3)n2)cc(OC)c1OC` (configuration not stated) reads 8%; that for `CC(C)(CN)c1cc(-c2ccc(Cl)c(O)c2)c(-c2ccncc2)o1.Cl`, 44%; that for `O=C(O)C(F)(F)F.O=[N+]([O-])c1cccc(CNC2CCN(Cc3ccc(C(F)(F)F)cc3)CC2)c1`, 0%. Compound `Cl.Oc1cccc(Nc2ccnc3cc(-c4ccccn4)ccc23)c1` displayed an Inhibition of 24%. Regarding `Nc1ncnc2cc(-c3cccc(NC(=O)Nc4ccccc4)c3)sc12`, the Inhibition was 4%. `CN(c1ccc(NC(=O)Nc2cc(C(C)(C)C)on2)cc1)c1ccnc(NCCOC(=O)Nc2cc(C(C)(C)C)on2)n1.O=C(O)C(F)(F)F` came in with an Inhibition of 59%. Turning to `COc1cc2nc(NCCc3ccccc3)nc(NCCc3ccccc3)c2cc1OC`, the Inhibition is 99%. The result for `COc1ccc(CNCc2ccc(-c3ccc(-c4nc5ccccc5[nH]4)cc3)cc2)cc1.O=C(O)C(F)(F)F` reads 63%. The result for `CN1CCCC1CCNC(=O)[C@H](CC1CCCCC1)NC(=O)c1ccc(O)c(-c2ccc(Cl)c(Cl)c2)c1` (some centres not stated) reads 0%; that for `CCN1CCCC(CNC(=O)/C(=C/C=C/c2cc3cc(Cl)c(Cl)cc3[nH]2)OC)C1` (configuration not stated), 33%. The result for `O=C1SC(S)=NC1=CNCCCCCCO` reads 7%.

The values are drawn from ChEMBL document CHEMBL1157539, “Thousands of chemical starting points for antimalarial lead identification” (Nature, 2010).
